PubChem BioAssay AID1159580 (chemical genetic matrix, 2015)
Hit rate of the full screen: of about 5,500 compounds, about 2,000 (36%) were called active. Another 18% or so got no clear call; they are omitted. Rule as the data show it: active = normalized growth mostly below about 0.91 (no sharp cut-off); inconclusive = no clear call, values can overlap the other calls; inactive = mostly above about 0.92. Some of the results follow.

Test: chemical genetic growth profiling, strain panel (AID 1159580);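 also: tested at 20 µM; growth read once vehicle control cultures reached saturation at 30 °C; 1 = growth at the plate median or of vehicle wells; lower values mean less growth of the strain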
Settings: S. cerevisiae deletion strains, growth OD

Measured: normalized growth

C/C=C/C(=O)N(CC)c1ccccc1C
inactive: locus YAL021C, strain ccr4, active compounds read low 1.02 | locus YAL026C, strain drs2, active compounds read low 1.01 | locus YAL030W, strain snc1, active compounds read low 1 | locus YBL061C, strain skt5, active compounds read low 0.995 | locus YBR009C, strain hhf1, active compounds read low 1.02 | locus YBR023C, strain chs3, active compounds read low 1.01 | locus YBR171W, strain sec66, active compounds read low 1 | locus YBR231C, strain swc5, active compounds read low 1 | locus YBR279W, strain paf1, active compounds read low 1 | locus YCL011C, strain gbp2, active compounds read low 0.997 | locus YCL016C, strain dcc1, active compounds read low 0.998 | locus YCL061C, strain MRC1, active compounds read low 1.01 | locus YCL069W, strain vba3, active compounds read low 1.01 | locus YCR088W, strain abp1, active compounds read low 1 | locus YDL005C, strain med2, active compounds read low 1 | locus YDL040C, strain nat1, active compounds read low 1 | locus YDR001C, strain nth1, active compounds read low 1 | locus YDR069C, strain doa4, active compounds read low 1.02 | locus YDR137W, strain rgp1, active compounds read low 1.02 | locus YDR159W, strain sac3, active compounds read low 1 | locus YDR195W, strain ref2 0.986 | locus YDR297W, strain sur2, active compounds read low 1 | locus YDR334W, strain swr1, active compounds read low 0.997 | locus YDR335W, strain msn5, active compounds read low 1.01 | locus YDR392W, strain spt3, active compounds read low 0.942 | locus YEL003W, strain gim4, active compounds read low 1.01 | locus YEL037C, strain rad23, active compounds read low 1.01 | locus YEL061C, strain CIN8 (second series), active compounds read low 1.01 | locus YER015W, strain faa2, active compounds read low 1.01 | locus YER016W, strain bim1, active compounds read low 1.01 | locus YER111C, strain swi4, active compounds read low 0.995 | locus YER155C, strain BEM2 (second series), active compounds read low 1.01 | locus YFR010W, strain ubp6, active compounds read low 1.02 | locus YGL167C, strain pmr1, active compounds read low 1 | locus YGL173C, strain kem1, active compounds read low 1.01 | locus YGL227W, strain vid30, active compounds read low 1.01 | locus YGL240W, strain doc1, active compounds read low 1.02 | locus YGL253W, strain hxk2, active compounds read low 1.01 | locus YHR013C, strain ard1, active compounds read low 1.01 | locus YHR027C, strain rpn1, active compounds read low 1.02 | locus YHR030C, strain SLT2, active compounds read low 1.03 | locus YHR079C, strain IRE1, active compounds read low 1.02 | locus YHR142W, strain chs7, active compounds read low 1.02 | locus YJL092W, strain hpr5, active compounds read low 1 | locus YJL095W, strain BCK1 (second series), active compounds read low 1 | locus YJL095W, strain BCK1, active compounds read low 0.977 | locus YJL115W, strain asf1, active compounds read low 1 | locus YJL129C, strain trk1, active compounds read low 1.03 | locus YJL154C, strain vps35, active compounds read low 1.01 | locus YJL164C, strain tpk1, active compounds read low 1.01 | locus YJL166W, strain qcr8, active compounds read low 1.02 | locus YJL187C, strain SWE1, active compounds read low 1.01 | locus YJR066W, strain TOR1, active compounds read low 0.966 | locus YKL160W, strain elf1, active compounds read low 1.01 | locus YKR026C, strain gcn3, active compounds read low 1.01 | locus YKR091W, strain srl3, active compounds read low 1 | locus YLL001W, strain dnm1, active compounds read low 0.996 | locus YLL026W, active compounds read low 1.01 | locus YLL041C, strain sdh2, active compounds read low 1.01 | locus YLR027C, strain aat2, active compounds read low 0.996 | locus YLR113W, strain HOG1, active compounds read low 0.969 | locus YLR221C, strain rsa3, active compounds read low 1 | locus YLR258W, strain gsy2, active compounds read low 1.01 | locus YLR262C, strain YPT6 (second series), active compounds read low 1 | locus YLR320W, strain mms22, active compounds read low 1 | locus YLR342W, strain FKS1, active compounds read low 1 | locus YLR357W, strain rsc2, active compounds read low 1.02 | locus YLR370C, strain arc18, active compounds read low 1.01 | locus YLR384C, strain iki3, active compounds read low 0.998 | locus YML120C, strain ndi1, active compounds read low 1 | locus YMR058W, strain fet3, active compounds read low 1.02 | locus YMR125W, strain sto1, active compounds read low 1.01 | locus YMR129W, active compounds read low 1 | locus YMR205C, strain PFK2, active compounds read low 1.01 | locus YMR231W, strain pep5, active compounds read low 1.01 | locus YNL071W, strain lat1, active compounds read low 1 | locus YNL183C, strain NPR1, active compounds read low 0.975 | locus YNL209W, strain ssb2, active compounds read low 1 | locus YNL248C, strain rpa49, active compounds read low 0.993 | locus YNL322C, strain KRE1 (second series), active compounds read low 1.01 | locus YNR049C, strain mso1, active compounds read low 1.01 | locus YOR001W, strain rrp6, active compounds read low 1.03 | locus YOR070C, strain gyp1, active compounds read low 1 | locus YOR080W, strain dia2, active compounds read low 1 | locus YOR083W, strain WHI5, active compounds read low 1.02 | locus YOR106W, strain vam3, active compounds read low 1.04 | locus YOR231W, strain MKK1, active compounds read low 1.02 | locus YOR265W, strain rbl2, active compounds read low 1 | locus YOR270C, strain vph1, active compounds read low 0.999 | locus YOR290C, strain snf2, active compounds read low 1.01 | locus YPL051W, strain arl3, active compounds read low 1 | locus YPL078C, strain atp4, active compounds read low 1.02 | locus YPL106C, strain sse1, active compounds read low 1.01 | locus YPL240C, strain hsp82, active compounds read low 1 | locus YPL256C, strain CLN2, active compounds read low 0.986
